# Source: the supplement of paper PMC10681739
# Assays:
# ETS1 [1] = biological target: T1, ETS1 (UniProt P14921); assay: ETS1 binding intensity (PBM fluorescence), ETS1 alone (arbitrary fluorescence units); higher = stronger binding; conditions: ETS1 concentration 1 nM; RUNX1 concentration 0 nM
# T1 sequence: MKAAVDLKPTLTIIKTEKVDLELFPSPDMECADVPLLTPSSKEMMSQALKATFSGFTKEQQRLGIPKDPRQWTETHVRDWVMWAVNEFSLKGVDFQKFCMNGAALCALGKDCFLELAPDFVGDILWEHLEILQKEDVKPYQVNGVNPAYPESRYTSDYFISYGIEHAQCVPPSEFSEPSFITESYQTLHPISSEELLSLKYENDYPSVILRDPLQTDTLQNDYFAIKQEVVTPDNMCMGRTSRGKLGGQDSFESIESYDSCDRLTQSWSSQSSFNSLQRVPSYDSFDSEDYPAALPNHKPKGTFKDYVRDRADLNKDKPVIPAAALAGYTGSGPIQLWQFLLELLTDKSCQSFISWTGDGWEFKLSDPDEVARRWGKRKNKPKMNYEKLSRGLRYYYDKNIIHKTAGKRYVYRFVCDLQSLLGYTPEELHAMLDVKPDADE
# RUNX1 [2] = biological target: RUNX1 (UniProt Q01196); assay: RUNX1 binding intensity (PBM fluorescence), RUNX1 alone (arbitrary fluorescence units); higher = stronger binding; conditions: RUNX1 concentration 2 nM; ETS1 concentration 0 nM
# Protocol: (§1)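 Cooperative gcPBM on 36-bp genomic probes with neighbouring ETS1 and RUNX1 sites. Recombinant human RUNX1 (2 nM) was incubated alone or with ETS1 (25 nM) and detected with anti-RUNX1 antibody plus Alexa488 secondary. Values are medians over 4 replicate spots; the RUNX1+ETS1 data were normalised to the RUNX1-only data. The probes sit in constant array flanks that are not printed.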
# ETS1 [3] = biological target: T1, ETS1; assay: ETS1 binding intensity (PBM fluorescence) in presence of RUNX1, normalised to ETS1-only experiment (arbitrary fluorescence units); higher = stronger binding; conditions: ETS1 concentration 1 nM; RUNX1 concentration 25 nM
# RUNX1 [4] = biological target: RUNX1 (UniProt Q01196); assay: RUNX1 binding intensity (PBM fluorescence) in presence of ETS1, normalised to RUNX1-only experiment (arbitrary fluorescence units); higher = stronger binding; conditions: RUNX1 concentration 2 nM; ETS1 concentration 25 nM
# Protocol: as §1
# 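Throughout, for RUNX1 binding intensity (PBM fluorescence) in presence of ETS1, normalised to RUNX1-only experiment: Full-length recombinant human ETS1 or RUNX1 bound to double-stranded 36-bp genomic probes on microarrays, detected by protein-specific primary antibody and Alexa488 secondary, spot fluorescence as median of four replicate spots.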
# 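Throughout, for RUNX1 binding intensity (PBM fluorescence), RUNX1 alone: Full-length recombinant human RUNX1 bound to double-stranded 36-bp genomic probes on a high-density microarray, scored as Alexa488 fluorescence per spot via anti-RUNX1 antibody, median of four replicate spots.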
# Chain of RUNX1 (Q01196 whole entry): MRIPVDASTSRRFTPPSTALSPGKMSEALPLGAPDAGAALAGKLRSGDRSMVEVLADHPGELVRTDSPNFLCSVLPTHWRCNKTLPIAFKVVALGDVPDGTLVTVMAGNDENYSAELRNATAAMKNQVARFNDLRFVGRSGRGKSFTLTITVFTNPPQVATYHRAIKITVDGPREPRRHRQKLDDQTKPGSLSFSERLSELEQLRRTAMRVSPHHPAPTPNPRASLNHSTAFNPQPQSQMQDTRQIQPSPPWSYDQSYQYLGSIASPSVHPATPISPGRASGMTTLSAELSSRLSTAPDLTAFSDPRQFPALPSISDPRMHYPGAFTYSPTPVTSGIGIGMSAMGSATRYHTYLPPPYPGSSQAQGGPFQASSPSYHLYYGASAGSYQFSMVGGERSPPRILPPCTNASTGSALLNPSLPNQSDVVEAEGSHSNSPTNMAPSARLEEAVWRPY
Sequence,ETS1 binding intensity (ETS1 [1]),RUNX1 binding intensity (RUNX1 [2]),ETS1 binding intensity (ETS1 [3]),RUNX1 binding intensity (RUNX1 [4])
GCACCGTCTACCCGGAAGTTGTGGGCTGGGAGGGAT,5610,813,9990,1430
GCGGGAAAAGGGAAGTTTGCGGGAGGTCAAATCCAC,563,867,550,968
CCCCTTCCCGTTCTCCGAAAGTGCGCGGGTTGGAGC,489,792,361,1230
TTGTCAGATGGCGAAGGAAACCGCGAAATTCGCCAT,608,1270,1270,1050
ATGTACATAGATACAGGATGTGGGTTTGTTACAAAG,7940,746,24400,3400
ACCATAAGGACCGGAAGCAGAGACCACACTGGTGCT,7910,831,12600,1440
AGCACTTCCGTTTGGGCAGGGCTGCGGGCCGGAGGG,911,746,831,2130
GAAGCGGAAGTCGCTGAGGGGTGGTGAAGCGGTTGG,1930,710,2420,1010
TACGGGAACTTCCTTTTCTTGTGGTGTGGCCGGGTC,571,873,853,2050
TGCGCCGCTTCCGCTGCCCGAGGAAGAGCCGCAGTC,1090,802,1230,1870
AGAACCACTTCCTCTCAGTAAACCACAGAGACTGTA,592,1790,1310,5880
GCAACGGAGTCCGGAAGAACCACAGAGACGCGGCTC,789,730,694,858
CGACAGAGGACACTTCCTTTTGCGGGTGGCGGCGAA,550,697,1170,1460
GCACAGGCCGGAAGGAAAAGGGTTGTGGGGCTCATT,1290,814,1180,952
CTCTTCAGCAGGAAATGATGTGGTAAAACAGGGTTA,3000,856,10100,1390
GTCGTCCCGGAAACCGGGATGCGGTTATCAGAGCGA,1860,1000,7110,3180
TACTTCTTCCTGGCAGAGACCGGGAGTGCGGTCCGC,471,745,588,920
TTGGAGGCGGAAACAGGCACCGAAAGCGGTGGAAGT,2150,717,2120,854
CTGCTAGCGGAAGCAGCCAAGCCCACAGGCTCCAGG,942,732,1140,1040
CAAGCTGGCAGGAAGCGCGGTGCAACCACAAGAGTC,1870,765,6690,1260
TTCGGATTCCCGGAAGAACCCGCAGCAGCTCCCAGG,792,789,1020,1190

Sequence,ETS1 binding intensity (ETS1 [1]),RUNX1 binding intensity (RUNX1 [2]),ETS1 binding intensity (ETS1 [3]),RUNX1 binding intensity (RUNX1 [4])
GCACTACATTTCCCAGCTTTCCTCGCGGTAAAGAGA,456,1270,429,1270
CCTGCCTGAGGCAGGAAGCCGCAGCTGAGGGACGGC,2980,761,5390,1280
TCCCGAGAGCCGGAAGCAGCCGCAGGCCCCGCCACA,3950,778,4410,1330
GCGCAAGGATCCGGTTTGTTGTGGTGTGGGGAGGGG,517,814,503,1070
GAGGCAGGCGGATGTCAGTGTGGTTAGAGCACAGTG,1170,782,3310,1960
GGGGAAAGGAAGAGGAAACCGCGAGTGCAAAGGCCC,679,1140,1580,2330
CCTCACCCAGGAAGTGGCTGCGGCTGTCTCAGGGTT,2450,770,3340,1440
ACCGCCGGAAGTTTCTGCCGCGGCTTTGCGGGGACG,3320,791,9610,1760
GCAGTGCAGGAAGTGCTTTGTGTGGTACAATCCCAA,1920,759,2110,1030
CTCCTGTTCCGGCTCAAAGGGAAACCGCTGCTTTTC,605,1210,907,1460
CCTCCCTGAGGGGGAAGTGGTTTTTGAGTCTGAGTC,579,859,1190,1020
GACATCTTCCGGTTGCTACAGGTTACGGCGGTTGCT,2700,778,2640,1640
GTAGCTCCTCCCACTTCCCGTGGTTTTCGGTTGAAC,564,1240,916,2760
TTTCCACTTCCTGTTCTACTTGTGGCTACTGACTCA,2530,1100,2890,3380
TCCCGGGGAGGAAGTGGCGAGAATGCGGGGGTGGGC,1340,906,1440,1120
ACACAGGAAGCAAAAGTTAAGCTATAAAACCCGCAA,571,969,765,1240
TGTATAACATCCTCATGTTCTGTGGGTGAGTTGAGC,481,824,356,871
TATGGGGCCGGAAGCCATTCACCACAAACACTGTGT,2430,953,9050,3610
CGGTGGCTTCCGGCCCATGGCGGTGGTTGGTGACTC,807,770,953,1840
GGGATCTACTTCCTCTCTCGGCCGCGGCCGCAGCAC,790,792,1150,1730
AGCTAGACTACAGGAGGAAACCACAGCCTAAACCAG,541,1250,1030,1410

Sequence,ETS1 binding intensity (ETS1 [1]),RUNX1 binding intensity (RUNX1 [2]),ETS1 binding intensity (ETS1 [3]),RUNX1 binding intensity (RUNX1 [4])
GCAGAAGAGGAAATGGTTTGCCTGTGCGGTGGGGGA,1370,821,3280,999
ATCATCTAGGAGACAGGATGTGGTTAGGGTGTTAAA,6360,1070,59800,7840
GCCTCCTCCCATTTCCTCCATGTGGTCAATCCAGTT,459,2070,731,3860
CAACTTCCGGGGCCGGTTGCCTGGCAACCGCAGGAG,812,965,3940,3790
CTCAGGAATGCGGAAGTGCTCTGTGGGCACCCACCA,2970,707,5950,1560
CCCGACTTCCGCCGCTGGTGGCCACCCGCAGGTAGT,732,789,1050,2050
TATTCATGACATCCTGTCGGGCTTGTGGGCTGCGTA,1020,704,1590,1430
CTCTTCCGCTCAGTCATCCTCAGAGGTGGTAAGACT,496,1080,387,2080
AGTGTCCGCCGCTTCCTGGTTGCGGGTCAGCGCCCA,629,824,704,2690
TTACTGCCGGAACTTGGGACCTTTGTAACCACGTCT,524,768,586,875
AGGGCATAAACAGGATGTGGTGTTGGATGAAACCTT,5290,750,7490,1360
CAAAGGTTAAATGCAGGATGTGGTTTCTGCAGACTC,2750,922,25400,3990
GGGAACTCACACCGGAAACCACAGAACCAAGAGTGG,7140,3800,16300,6540
GTGCTAAGTGAGGAAGTGCAGTTTACCGCACGGTGG,839,675,2410,935
GGAGGGGCTGGCCGGAAGTGAACCGCAGAGCACGCT,11600,1070,33500,2980
GGTTCGCGGCTTCCGGGACATTTGTACCGCAGGGGG,960,759,2330,1510
CTCACAGCAGCCCCAGGAAACCACCTCTTCCTTCAG,847,997,876,1030
CCGCTTCCGGCCTTCGCCCGGCTTACCCGCGTCGCA,1490,1070,1740,2920
AGCCGTTTCCGGCGCTCTACCCCGCCGCAGGCCGAG,833,859,979,2300
GTTTGAAGGGAAGTGGGTGTTGACCTGCGGGCAACT,483,806,948,969
GCACTCGGATGTTGGCCGTAGTTGTGGTTATAGTTG,464,1010,1090,1110

Sequence,ETS1 binding intensity (ETS1 [1]),RUNX1 binding intensity (RUNX1 [2]),ETS1 binding intensity (ETS1 [3]),RUNX1 binding intensity (RUNX1 [4])
AGGCGGCAGGAAATGACCCCATCCCGCAGCCTGGGC,2480,806,5190,2040
GTACTGAGTCACAGGAAACCACAAGGGAAGGGTCCC,2510,1570,4720,3070
GCAACTGAACAGGAAACTAAAAAACCACAACACTTA,1400,1900,15600,7890
CTAACAGCAGGAAGTGCTTGGTGGTTTAGCACCTCA,2990,664,7150,1180
AGACAGGAGTTCAGGAAGCTGCGGTCTAGATTATGT,754,1210,6250,1710
TTCATCTCTCACTTCCTGTGGTGACGGCTGACGGGG,4120,1030,4690,1660
CACCTGCAGTGAAGAGGATGTGGGCAAAGATTATGC,1350,746,2180,1100
CCATCTTCATACAGGATGCTGTGGTATGTAAAACAA,2110,787,3590,1240
AGTTTCTCAGCTTCCTGTGTGGTTTTCTTGATCTGC,1480,1620,2630,4280
ATTTCCATTTCCGGACTCTTCTCCTGCCCGCAGGGC,2270,1220,3560,3660
CACGCCTGCGGAAGATGAAAACCACACGTCATGCAG,448,960,803,915
GGTTCTCTAGGGAGAGGATGTGGGTTTGTCTCTGGG,1820,791,6540,1570
CCCGTTCTCCGGAAGTGCGCGGGTTGGAGCTGAAGC,4390,760,5690,1600
GACTGCACTTCCTCTGCTTCGAGGTCGGTGGTTAGC,535,874,653,1450
CCGCTTCCGGGACGCGAATCGCTCTGCGGCTGCGTC,556,832,722,2080
TTCAGGTGACTTCCGGCCGGACCGCTGAGGACGCGG,9020,684,9520,1630
ACTGCTTGATTTTCAGGAAGTGGTAAAGTGGCAGGT,3700,782,9050,957
CTTGTTCTATTTCCTGTTTGTGGTGAGTGACTGTCT,4300,1520,8610,3140
GCGGAGCGAGCGGCCGGATGCGGTCACCATAGAGAC,4210,917,25200,8090
CCCACTTCCTGTCCCTGCATGCTGTGGGGCAGGCAG,1500,784,1570,2420
